The panel holds about 79,000 compounds, 15% with a hit somewhere; the sample as a whole holds those more often. A number with no mark means an inactive call. Calls of active or inactive are those of the source. No stated cut-off is given here; in the data, active means growth inhibition above about 70%; inactive means the rest.
Columns and labels:
[1] = NCI Yeast Anticancer Drug Screen. Data for the rad50 strain (AID 155);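 further: 0% = growth of vehicle-only cultures of the same strain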; conditions: S. cerevisiae rad50 strain growth inhibition; at 50.0 µM; active compounds read high
Outline: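 DNA repair mutant yeast, compound exposure, growth read-out; inhibition is taken relative to vehicle.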

[2] = NCI Yeast Anticancer Drug Screen. Data for the mec2-1 strain (AID 157); conditions: S. cerevisiae mec2-1 strain, at 50.0 µM, active compounds read high
Outline: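 Cells of the genetically defined mec2-1 yeast strain are incubated with test compound. Inhibition of growth is calculated against vehicle-treated controls.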

[3] = NCI Yeast Anticancer Drug Screen. Data for the sgs1 mgt1 strain (AID 161);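 further: 0% = growth of cultures given vehicle only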; conditions: S. cerevisiae sgs1 mgt1 strain, at 50.0 µM, active compounds read high
Outline: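 Mutant yeast exposed to compound; growth scored against vehicle-only wells.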

[4] = NCI Yeast Anticancer Drug Screen. Data for the cln2 rad14 strain (AID 165);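 further: 0% = growth equal to vehicle treated cultures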; conditions: S. cerevisiae cln2 rad14 strain, at 50.0 µM, active compounds read high
Outline: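 The screen exposed genetically defined yeast (cln2 rad14) to test compounds and scored growth inhibition relative to vehicle-treated controls.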

[5] = NCI Yeast Anticancer Drug Screen. Data for the bub3 strain (AID 167); conditions: S. cerevisiae bub3 mutant strain, at 50.0 µM, active compounds read high
Outline: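 In this screen, a yeast mutant lacking normal mitotic checkpoint function is challenged with compound. Relative growth versus vehicle gives the inhibition value.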

[6] = NCI Yeast Anticancer Drug Screen. Data for the mlh1 rad18 strain (AID 175); conditions: S. cerevisiae mlh1 rad18 strain growth inhibition; at 50.0 µM; active compounds read high
Outline: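 Compound-treated yeast growth, normalised to vehicle controls. Strain bears defined DNA repair mutations.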

Row | SMILES | growth inhibition [1] | growth inhibition [2] | growth inhibition [3] | growth inhibition [4] | growth inhibition [5] | growth inhibition [6]
1 | CNP1(N(C)C)=NP(NC)(N(C)C)=NP(NC)(N(C)C)=N1 (configuration not stated) | -13.9% | 12.9% | -10.6% | -6.85% | 6.6% | 10.4%
2 | CNC(Cc1ccccc1)c1ccc(O)c(OC)c1 (configuration not stated) | -0.5% | -15.6% | -7.35% | -35% | 5.05% | 0.75%
3 | COc1ccc(C(C#N)C(C)=O)cc1 (configuration not stated) | 6.75% | 4.85% | 12.4% | 4.45% | -3.9% | -12.4%
4 | COC12C(COC(N)=O)C3=C(C(=O)C(C)=C(N4CC4)C3=O)N1CC1NC12 (configuration not stated) | 87.7% (active) | 90.3% (active) | 90.9% (active) | 86.3% (active) | 88.8% (active) | 87.2% (active)
5 | Cc1cc(NC(=O)Oc2ccc([N+](=O)[O-])cc2)ccc1S(=O)(=O)F | 1.85% | 39.4% | 14.2% | 4% | 28.6% | 35%
6 | O=[N+]([O-])c1ccc(SN2C3CCCCC32)c([N+](=O)[O-])c1 (configuration not stated) | 3.85% | 11.7% | 6.1% | 7.85% | 11.8% | 22.7%
7 | CCCCCCCCCCCCCC(=O)O.[Pb] | -4.8% | 7.35% | -5.9% | -0.65% | -12.7% | 5%
8 | C=C(C)c1ccccc1 (tested in a mixture with another compound) | 28% | 9.05% | -19.9% | -8.8% | -3.2% | 10.6%
9 | CP1(=S)CCC2=C1CCc1cc(O)ccc12 (configuration not stated) | 14.4% | -31.8% | 0.4% | -29.8% | -3.65% | 21.4%
10 | Cc1cc(-c2ccccc2)cc(-c2ccccc2)[o+]1 | 2.3% | -2.55% | 2% | -23% | 1% | 4.25%
11 | NC(=O)Oc1cc(OC(N)=O)cc(N(CCCl)CCCl)c1 | 32.8% | 34% | 36.6% | 12% | 40% | 40%
12 | C=C(CC(=O)O)C(=O)O | -2.25% | 2.8% | -3.85% | 6.2% | 6.05% | 4.9%
13 | O=C(CCc1ccccc1)Nc1ccc(Cl)cc1C(=O)c1ccccc1 | -0.85% | 20.2% | 24.4% | -26.2% | 54.1% | 28.6%
14 | O=[N+]([O-])c1cc([As](=O)(O)O)ccc1S(=O)(=O)O | -0.6% | 7.65% | 7% | -3% | 9.2% | 2.2%
15 | NC(N)=N/N=C1\C(=O)N(c2cccc([N+](=O)[O-])c2)C(=O)C1C(=O)Nc1cccc([N+](=O)[O-])c1 (configuration not stated) | -17.9% | -22.4% | -17.1% | -29.6% | 1.4% | -14.5%
16 | CCC[CH2][Sn]([Br])([c]1ccccc1)[c]1ccccc1 | 99% (active) | 99% (active) | 99.4% (active) | 99.1% (active) | 99% (active) | 98.9% (active)
17 | O=P(Oc1ccccc1)(Oc1ccccc1)C(O)c1ccccc1 (configuration not stated) | 11.2% | 3.55% | 16.8% | 0.65% | -8.4% | -2%
18 | [Se]=[Mo]=[Se] | -10.2% | -8.3% | -29.9% | -18% | -7.05% | -33.9%
19 | NNc1ccc([N+](=O)[O-])cc1 | 23.9% | 26.3% | 40.9% | -10.3% | 54.9% | 51.6%
20 | O=P(OCCCl)(OCCCl)OCCCl | -12.1% | -19.4% | -19.2% | -54.6% | 0.15% | -5%
21 | CCCC[S][Sn-]([CH2]CCC)([CH2]CCC)[CH2]CCC | 98.7% (active) | 98.7% (active) | 99.2% (active) | 98.5% (active) | 99% (active) | 99% (active)

Row | SMILES | growth inhibition [1] | growth inhibition [2] | growth inhibition [3] | growth inhibition [4] | growth inhibition [5] | growth inhibition [6]
22 | COC(=O)COC1CC[CH-]CC1.[Cl-].[Cl-].[Cl-].[Cl-].[Cl-].[Sb+5].c1ccncc1 | 20.8% | 7.8% | 18.7% | 17.6% | 4.75% | 12.8%
23 | CCOP(=S)(OCC)S/C(C(=O)NC)=C(/C)O | 64.2% | 22.9% | 35.4% | 65.1% | 55.5% | 79.7% (active)
24 | COc1ccc(/C=C(/C)[N+](=O)[O-])cc1OC | 99.3% (active) | 99.7% (active) | 99.3% (active) | 97.2% (active) | 99.7% (active) | 99.5% (active)
25 | Nc1ccc([N+](=O)[O-])cc1 | -11.2% | 2.8% | -14.9% | -6.55% | -14.7% | -1%
26 | CC(CCOc1ccc2ccc(=O)oc2c1)C1=CC(=O)C(C)(C)O1 (configuration not stated) | -6.1% | -8.3% | 21.1% | 0.05% | -7.25% | -44.1%
27 | c1ccc2c(c1)c1ccccc1c1n[se]nc21 | -4.7% | -1.5% | 2.75% | -6.25% | 7.55% | 11.9%
28 | CCC1(N)C(=O)OCc2c1cc1n(c2=O)Cc2cc3ccccc3nc2-1 (configuration not stated) | 4.8% | -17.5% | -39.6% | -7.75% | -17.1% | -12.3%
29 | CC1CN=C(Nc2ccc(F)cc2F)S1 (configuration not stated) | -9.1% | -8.6% | -65.7% | -24.4% | 12.5% | -36.6%
30 | C1=CC2CCC1C2 | 15.5% | 3.75% | -7.1% | -52% | -5.65% | 7.85%
31 | CC(Br)C(N)=O (configuration not stated) | -14.4% | -17.8% | -14.1% | -20.4% | -4.9% | -13.8%
32 | Cc1cccc(NC2=NCCO2)c1Cl | -20.4% | -25.8% | -11% | 24.9% | -9.3% | -27.3%
33 | O=C(COc1cccc(Cl)c1Cl)Nc1ccc[n+](Cc2ccc(S(=O)(=O)F)cc2)c1 | 20.4% | 0.15% | -5.45% | 31.2% | 7.4% | 28.6%
34 | COc1cc2c(cc1OC)C13CCN4CC5=CCOC6CC(=O)N2C1C6C5CC43O (configuration not stated) | -13.9% | -30.9% | -8.05% | 8.55% | -4.2% | -47.4%
35 | CN1CCC(O)(c2ccc(Br)cc2)C(C(=O)c2ccc(Br)cc2)C1 (configuration not stated) | 96.1% (active) | 12.3% | 99% (active) | -2.65% | 0.35% | 34.8%
36 | O=[N+]([O-])c1cc(Br)c(O)c(Br)c1 | 12.2% | 18.8% | 5.15% | -37.4% | 6.75% | 32.3%
37 | [Cl][Ni][Cl].[NH-]CCN1CC1.[NH-]CCN1CC1 | -9.75% | 19.4% | 19.4% | -26.4% | -4.55% | -5.75%
38 | C=CCOCN1c2cc(OC)c([C@@]3(C(=O)OC)C[C@@H]4CN(CCc5c3[nH]c3ccccc53)C[C@](O)(CC)C4)cc2[C@@]23CCN4CC=C[C@@](CC)([C@@H](OC(C)=O)[C@](O)(C(=O)OC)[C@H]12)[C@H]43 | -21.2% | -8.75% | 2.35% | 0.2% | -0.05% | -16.4%
39 | CCCCOP(=S)(N1CCCCC1)N1CCCCC1 | -8.15% | 3.5% | 5.75% | 8.3% | 2.6% | 0.95%
40 | CC(C)CCON=O | -11.3% | -9.4% | -28.2% | -9.05% | -13.1% | -35.6%
41 | O=C(c1ccccc1)N1CC(Cl)CN(C(=O)c2ccccc2)CC(Cl)C1 (configuration not stated) | 21.4% | 26% | 37.8% | 14.8% | 16.3% | 25.6%
42 | CCC(CC)CNC(=O)C(Cl)Cl | -2.25% | -9.8% | 18.6% | -18.1% | -3.4% | -1%

Source: PubChem BioAssay (NCI)
